# Columns and labels:
# Experiment in all cases: DAPPL (digital affinity profiling via proximity ligation, sequencing); 10 mM Tris-HCl pH 7.5, 50 mM NaCl, 1 mM DTT, 4% glycerol, room temperature, 30 min; GST-TFs on glutathione beads, 16-mer random dsDNA library, 0.1% formaldehyde crosslink after washing; high values mean tight binding
# Conditions in all cases: protein: recombinant; tags: N-terminal GST; dsDNA, one strand shown
# FEV = target: T1, FEV (Homo sapiens, UniProt Q99581 1-238)
# T1 sequence: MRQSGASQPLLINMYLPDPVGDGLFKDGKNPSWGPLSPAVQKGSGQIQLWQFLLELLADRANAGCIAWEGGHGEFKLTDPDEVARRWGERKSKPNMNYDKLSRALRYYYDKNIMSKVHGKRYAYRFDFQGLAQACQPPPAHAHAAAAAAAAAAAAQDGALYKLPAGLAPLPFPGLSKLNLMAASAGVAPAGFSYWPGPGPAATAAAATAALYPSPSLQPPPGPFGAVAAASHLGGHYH
# Method in brief: (§1)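 After expression in yeast as GST fusions, human transcription factors were bound to glutathione beads, DNA-barcoded and mixed with a tag-only sample. The pools were incubated with 200 nmole of a 16-mer random double-stranded DNA library in Tris/NaCl/DTT/glycerol buffer (30 min, room temperature), washed and crosslinked with 0.1% formaldehyde. Proximity ligation with BsaI/T4 ligase ran for 1 h at 37 °C, before PCR amplification and sequencing on an Illumina NextSeq500. Binding signal is a hexamer's read frequency for a factor divided by its frequency for the tag-only sample.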
# ETV5 = ETV5 (Homo sapiens, UniProt P41161 1-510)
# ETV5, sequence (P41161 whole entry): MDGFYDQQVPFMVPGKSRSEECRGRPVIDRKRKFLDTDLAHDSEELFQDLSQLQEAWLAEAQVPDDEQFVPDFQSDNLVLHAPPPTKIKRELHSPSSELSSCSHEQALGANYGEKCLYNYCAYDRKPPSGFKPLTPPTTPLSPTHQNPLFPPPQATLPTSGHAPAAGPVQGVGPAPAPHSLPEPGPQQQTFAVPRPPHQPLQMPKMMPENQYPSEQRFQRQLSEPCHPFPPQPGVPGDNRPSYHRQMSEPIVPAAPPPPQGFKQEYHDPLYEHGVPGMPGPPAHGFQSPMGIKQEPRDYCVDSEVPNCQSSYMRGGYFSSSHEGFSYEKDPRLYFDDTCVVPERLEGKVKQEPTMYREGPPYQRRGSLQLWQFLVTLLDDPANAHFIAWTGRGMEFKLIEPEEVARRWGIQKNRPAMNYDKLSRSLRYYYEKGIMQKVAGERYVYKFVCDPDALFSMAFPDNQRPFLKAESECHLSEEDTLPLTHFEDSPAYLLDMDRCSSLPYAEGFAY
# Method in brief: as §1
# SPIC = target: T2, SPIC (Homo sapiens, UniProt Q8N5J4 1-248)
# T2 sequence: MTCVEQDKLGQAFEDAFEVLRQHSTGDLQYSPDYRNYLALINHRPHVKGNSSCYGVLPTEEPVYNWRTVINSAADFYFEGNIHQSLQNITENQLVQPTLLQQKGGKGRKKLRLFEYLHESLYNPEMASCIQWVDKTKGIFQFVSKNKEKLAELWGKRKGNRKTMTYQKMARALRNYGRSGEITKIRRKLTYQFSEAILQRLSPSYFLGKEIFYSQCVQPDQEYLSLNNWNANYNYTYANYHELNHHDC
# Method in brief: as §1
# ELF4 = ELF4 (Homo sapiens, UniProt Q99607 1-663)
# ELF4, sequence (Q99607 whole entry): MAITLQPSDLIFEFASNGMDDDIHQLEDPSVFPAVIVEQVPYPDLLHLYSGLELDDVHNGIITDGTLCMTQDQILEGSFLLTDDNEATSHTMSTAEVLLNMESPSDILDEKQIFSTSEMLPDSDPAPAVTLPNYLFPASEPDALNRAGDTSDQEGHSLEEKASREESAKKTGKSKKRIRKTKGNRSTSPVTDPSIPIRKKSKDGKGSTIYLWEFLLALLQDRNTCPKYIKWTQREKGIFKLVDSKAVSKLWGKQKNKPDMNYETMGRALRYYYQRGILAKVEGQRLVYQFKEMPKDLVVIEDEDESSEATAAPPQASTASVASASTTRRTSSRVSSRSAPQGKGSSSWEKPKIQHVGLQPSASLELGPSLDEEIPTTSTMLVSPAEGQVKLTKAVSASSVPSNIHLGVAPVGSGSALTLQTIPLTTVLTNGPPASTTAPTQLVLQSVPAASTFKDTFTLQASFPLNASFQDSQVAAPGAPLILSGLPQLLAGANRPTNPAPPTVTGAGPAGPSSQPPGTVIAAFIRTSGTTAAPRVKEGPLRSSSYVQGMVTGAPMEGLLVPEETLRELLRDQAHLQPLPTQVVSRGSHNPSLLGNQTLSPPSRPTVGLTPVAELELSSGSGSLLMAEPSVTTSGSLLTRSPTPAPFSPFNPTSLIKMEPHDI
# Method in brief: as §1
# ELK4 = target: T3, ELK4 (Homo sapiens, UniProt P28324-2 1-405)
# T3 sequence: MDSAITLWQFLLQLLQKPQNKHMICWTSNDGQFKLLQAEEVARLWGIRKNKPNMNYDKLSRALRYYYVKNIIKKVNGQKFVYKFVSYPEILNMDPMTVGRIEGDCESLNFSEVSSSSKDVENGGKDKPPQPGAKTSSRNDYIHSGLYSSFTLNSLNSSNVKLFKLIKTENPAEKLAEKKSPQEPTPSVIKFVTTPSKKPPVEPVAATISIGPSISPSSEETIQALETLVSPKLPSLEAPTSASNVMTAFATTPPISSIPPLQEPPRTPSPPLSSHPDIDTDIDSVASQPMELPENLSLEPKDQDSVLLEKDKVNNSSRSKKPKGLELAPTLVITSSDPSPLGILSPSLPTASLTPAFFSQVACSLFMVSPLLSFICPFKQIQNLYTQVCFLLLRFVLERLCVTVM
# Method in brief: as §1
# ETV2 = target: T4, ETV2 (Homo sapiens, UniProt O00321 1-342)
# T4 sequence: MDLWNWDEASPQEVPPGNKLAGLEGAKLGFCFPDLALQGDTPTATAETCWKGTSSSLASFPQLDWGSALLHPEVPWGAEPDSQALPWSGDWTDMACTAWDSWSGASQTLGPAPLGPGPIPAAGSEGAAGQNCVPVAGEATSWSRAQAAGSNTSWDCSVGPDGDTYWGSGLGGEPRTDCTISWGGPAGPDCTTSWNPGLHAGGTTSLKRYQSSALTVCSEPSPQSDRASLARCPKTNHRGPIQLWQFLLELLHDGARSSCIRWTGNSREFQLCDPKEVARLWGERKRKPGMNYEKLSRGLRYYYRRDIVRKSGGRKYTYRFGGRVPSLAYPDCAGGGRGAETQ
# Method in brief: as §1
# ELF3 = target: T5, ELF3 (Homo sapiens, UniProt P78545 1-371)
# T5 sequence: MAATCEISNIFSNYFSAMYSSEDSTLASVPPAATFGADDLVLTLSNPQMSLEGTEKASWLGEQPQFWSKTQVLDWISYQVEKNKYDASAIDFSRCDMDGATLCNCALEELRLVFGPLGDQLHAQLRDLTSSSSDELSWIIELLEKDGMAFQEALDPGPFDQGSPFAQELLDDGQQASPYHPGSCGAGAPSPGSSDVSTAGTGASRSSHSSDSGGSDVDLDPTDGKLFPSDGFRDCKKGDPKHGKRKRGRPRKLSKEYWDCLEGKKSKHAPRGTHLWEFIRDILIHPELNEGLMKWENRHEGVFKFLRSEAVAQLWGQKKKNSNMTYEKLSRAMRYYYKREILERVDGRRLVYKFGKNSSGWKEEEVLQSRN
# Method in brief: as §1
# ETV1 = ETV1 (Homo sapiens, UniProt P50549 1-477)
# ETV1, sequence (P50549 whole entry): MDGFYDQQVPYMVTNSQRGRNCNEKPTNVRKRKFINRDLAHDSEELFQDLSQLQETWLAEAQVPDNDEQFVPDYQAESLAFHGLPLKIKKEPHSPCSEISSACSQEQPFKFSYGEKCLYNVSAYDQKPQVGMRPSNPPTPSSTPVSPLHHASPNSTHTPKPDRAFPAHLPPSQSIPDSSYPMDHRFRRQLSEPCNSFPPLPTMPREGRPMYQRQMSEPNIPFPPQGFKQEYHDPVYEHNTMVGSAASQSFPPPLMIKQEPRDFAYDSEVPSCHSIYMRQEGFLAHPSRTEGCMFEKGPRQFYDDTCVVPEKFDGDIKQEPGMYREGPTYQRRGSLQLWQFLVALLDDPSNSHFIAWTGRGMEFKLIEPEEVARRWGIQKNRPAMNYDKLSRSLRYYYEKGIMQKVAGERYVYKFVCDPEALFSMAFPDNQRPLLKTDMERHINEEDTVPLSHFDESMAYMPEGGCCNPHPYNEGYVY
# Method in brief: as §1
# ERF = target: T6, ERF (Homo sapiens, UniProt P50548 1-548)
# T6 sequence: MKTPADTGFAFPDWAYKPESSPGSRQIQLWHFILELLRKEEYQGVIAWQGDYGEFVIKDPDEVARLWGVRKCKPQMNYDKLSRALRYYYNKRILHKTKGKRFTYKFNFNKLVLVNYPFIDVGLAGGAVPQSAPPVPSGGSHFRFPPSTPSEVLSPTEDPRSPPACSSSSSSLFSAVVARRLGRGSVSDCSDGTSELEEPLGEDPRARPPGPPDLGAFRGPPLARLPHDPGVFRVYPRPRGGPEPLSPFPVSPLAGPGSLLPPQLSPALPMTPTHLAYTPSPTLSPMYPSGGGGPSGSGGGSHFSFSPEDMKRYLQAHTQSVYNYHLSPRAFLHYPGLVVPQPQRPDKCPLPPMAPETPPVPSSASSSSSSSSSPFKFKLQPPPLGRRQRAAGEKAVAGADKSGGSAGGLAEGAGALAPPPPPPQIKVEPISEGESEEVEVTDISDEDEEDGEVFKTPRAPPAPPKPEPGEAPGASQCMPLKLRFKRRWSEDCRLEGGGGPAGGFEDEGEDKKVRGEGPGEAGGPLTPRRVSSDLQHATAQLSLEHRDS
# Method in brief: as §1
# ETV3L = target: T7, ETV3L (Homo sapiens, UniProt Q6ZN32 1-361)
# T7 sequence: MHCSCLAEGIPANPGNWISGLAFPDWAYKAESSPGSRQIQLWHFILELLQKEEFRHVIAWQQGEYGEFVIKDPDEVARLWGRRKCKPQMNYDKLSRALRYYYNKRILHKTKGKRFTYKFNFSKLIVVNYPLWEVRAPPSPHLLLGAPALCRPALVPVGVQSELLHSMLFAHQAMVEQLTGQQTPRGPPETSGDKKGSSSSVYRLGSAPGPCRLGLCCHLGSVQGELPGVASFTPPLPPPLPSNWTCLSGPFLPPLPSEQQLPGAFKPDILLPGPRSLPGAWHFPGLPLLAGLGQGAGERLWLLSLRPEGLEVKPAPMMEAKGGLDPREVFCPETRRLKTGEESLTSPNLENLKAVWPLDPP
# Method in brief: as §1
# ETS2 = target: T8, ETS2 (Homo sapiens, UniProt P15036 1-469)
# T8 sequence: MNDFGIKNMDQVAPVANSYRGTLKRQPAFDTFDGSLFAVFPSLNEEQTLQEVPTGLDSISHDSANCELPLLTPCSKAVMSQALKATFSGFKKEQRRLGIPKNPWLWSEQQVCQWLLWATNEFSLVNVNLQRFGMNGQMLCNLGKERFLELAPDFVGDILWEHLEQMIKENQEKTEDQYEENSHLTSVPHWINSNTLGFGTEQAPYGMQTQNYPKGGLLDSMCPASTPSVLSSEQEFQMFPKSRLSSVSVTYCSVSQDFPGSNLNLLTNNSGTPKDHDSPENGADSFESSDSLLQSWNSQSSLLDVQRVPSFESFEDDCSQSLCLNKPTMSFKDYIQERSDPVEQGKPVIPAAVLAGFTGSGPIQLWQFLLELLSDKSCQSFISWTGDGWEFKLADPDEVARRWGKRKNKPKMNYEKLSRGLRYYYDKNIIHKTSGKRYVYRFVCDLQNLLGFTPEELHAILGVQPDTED
# Method in brief: as §1
# SPDEF = target: T9, SPDEF (Homo sapiens, UniProt O95238 1-335)
# T9 sequence: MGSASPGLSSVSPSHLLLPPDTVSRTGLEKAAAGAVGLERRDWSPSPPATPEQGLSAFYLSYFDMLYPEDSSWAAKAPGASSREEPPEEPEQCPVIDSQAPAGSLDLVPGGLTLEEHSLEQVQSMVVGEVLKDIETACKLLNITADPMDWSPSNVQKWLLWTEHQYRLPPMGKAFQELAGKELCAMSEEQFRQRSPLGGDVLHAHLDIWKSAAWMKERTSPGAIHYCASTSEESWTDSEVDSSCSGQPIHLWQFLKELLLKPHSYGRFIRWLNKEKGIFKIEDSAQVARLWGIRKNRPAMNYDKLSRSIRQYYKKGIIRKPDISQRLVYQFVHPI
# Method in brief: as §1
# ETV7 = target: T10, ETV7 (Homo sapiens, UniProt Q9Y603 1-341)
# T10 sequence: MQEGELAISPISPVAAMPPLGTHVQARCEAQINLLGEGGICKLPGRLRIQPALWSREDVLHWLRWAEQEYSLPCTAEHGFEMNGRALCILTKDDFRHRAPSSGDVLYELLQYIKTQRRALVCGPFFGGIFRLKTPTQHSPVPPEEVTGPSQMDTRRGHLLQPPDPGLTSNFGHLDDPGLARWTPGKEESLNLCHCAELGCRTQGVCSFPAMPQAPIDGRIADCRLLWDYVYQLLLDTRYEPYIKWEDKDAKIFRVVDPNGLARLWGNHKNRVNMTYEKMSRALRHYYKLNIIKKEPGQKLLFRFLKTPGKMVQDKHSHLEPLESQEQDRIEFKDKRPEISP
# Method in brief: as §1
# ELF5 = target: T11, ELF5 (Homo sapiens, UniProt Q9UKW6-2 1-255)
# T11 sequence: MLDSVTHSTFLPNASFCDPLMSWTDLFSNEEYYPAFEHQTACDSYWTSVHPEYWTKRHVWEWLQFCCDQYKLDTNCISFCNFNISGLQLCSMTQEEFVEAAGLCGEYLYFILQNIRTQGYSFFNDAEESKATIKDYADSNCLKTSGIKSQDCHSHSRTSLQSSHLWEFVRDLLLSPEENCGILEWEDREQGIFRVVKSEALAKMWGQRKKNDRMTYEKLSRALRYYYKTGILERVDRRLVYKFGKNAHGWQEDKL
# Method in brief: as §1
# ETV3 = target: T12, ETV3 (Homo sapiens, UniProt P41162-2 1-143)
# T12 sequence: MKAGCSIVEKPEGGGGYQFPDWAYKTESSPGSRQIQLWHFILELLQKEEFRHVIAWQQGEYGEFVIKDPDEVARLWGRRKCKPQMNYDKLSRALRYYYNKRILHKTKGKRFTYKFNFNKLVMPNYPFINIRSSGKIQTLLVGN
# Method in brief: as §1
# ETV6 = ETV6 (Homo sapiens, UniProt P41212 1-452)
# ETV6, sequence (P41212 whole entry): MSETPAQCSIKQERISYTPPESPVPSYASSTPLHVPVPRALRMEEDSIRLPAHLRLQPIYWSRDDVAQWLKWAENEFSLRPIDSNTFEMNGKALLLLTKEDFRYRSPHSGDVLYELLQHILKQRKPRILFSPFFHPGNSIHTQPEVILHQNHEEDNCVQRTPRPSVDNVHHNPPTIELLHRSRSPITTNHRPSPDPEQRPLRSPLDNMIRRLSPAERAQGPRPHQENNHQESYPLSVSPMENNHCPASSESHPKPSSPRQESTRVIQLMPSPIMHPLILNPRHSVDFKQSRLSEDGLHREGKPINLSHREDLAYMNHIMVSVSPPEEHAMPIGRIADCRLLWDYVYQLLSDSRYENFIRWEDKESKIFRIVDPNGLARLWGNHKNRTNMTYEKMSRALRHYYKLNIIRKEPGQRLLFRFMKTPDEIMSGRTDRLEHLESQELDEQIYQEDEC
# Method in brief: as §1
Sequence,binding signal (FEV),binding signal (ETV5),binding signal (SPIC),binding signal (ELF4),binding signal (ELK4),binding signal (ETV2),binding signal (ELF3),binding signal (ETV1),binding signal (ERF),binding signal (ETV3L),binding signal (ETS2),binding signal (SPDEF),binding signal (ETV7),binding signal (ELF5),binding signal (ETV3),binding signal (ETV6)
GTTGCA,"1.11 fold enrichment (6-mer frequency, TF over GST control)","1.16 fold enrichment (6-mer frequency, TF over GST control)","1.11 fold enrichment (6-mer frequency, TF over GST control)","1.15 fold enrichment (6-mer frequency, TF over GST control)","1.06 fold enrichment (6-mer frequency, TF over GST control)","1.06 fold enrichment (6-mer frequency, TF over GST control)","1.1 fold enrichment (6-mer frequency, TF over GST control)","1.19 fold enrichment (6-mer frequency, TF over GST control)","1.13 fold enrichment (6-mer frequency, TF over GST control)","1.19 fold enrichment (6-mer frequency, TF over GST control)","1.17 fold enrichment (6-mer frequency, TF over GST control)","1.17 fold enrichment (6-mer frequency, TF over GST control)","1.15 fold enrichment (6-mer frequency, TF over GST control)","1.1 fold enrichment (6-mer frequency, TF over GST control)","1.14 fold enrichment (6-mer frequency, TF over GST control)","1.11 fold enrichment (6-mer frequency, TF over GST control)"
TACAAC,"1.17 fold enrichment (6-mer frequency, TF over GST control)","1.13 fold enrichment (6-mer frequency, TF over GST control)","1.22 fold enrichment (6-mer frequency, TF over GST control)","1.11 fold enrichment (6-mer frequency, TF over GST control)","1.07 fold enrichment (6-mer frequency, TF over GST control)","1.09 fold enrichment (6-mer frequency, TF over GST control)","1.02 fold enrichment (6-mer frequency, TF over GST control)","1.13 fold enrichment (6-mer frequency, TF over GST control)","1.1 fold enrichment (6-mer frequency, TF over GST control)","1.11 fold enrichment (6-mer frequency, TF over GST control)","1.12 fold enrichment (6-mer frequency, TF over GST control)","1.17 fold enrichment (6-mer frequency, TF over GST control)","1.09 fold enrichment (6-mer frequency, TF over GST control)","1.09 fold enrichment (6-mer frequency, TF over GST control)","1.15 fold enrichment (6-mer frequency, TF over GST control)","1.11 fold enrichment (6-mer frequency, TF over GST control)"
ACACCA,"1.03 fold enrichment (6-mer frequency, TF over GST control)","1.04 fold enrichment (6-mer frequency, TF over GST control)","1.13 fold enrichment (6-mer frequency, TF over GST control)","1.02 fold enrichment (6-mer frequency, TF over GST control)","1.08 fold enrichment (6-mer frequency, TF over GST control)","1.05 fold enrichment (6-mer frequency, TF over GST control)","1.01 fold enrichment (6-mer frequency, TF over GST control)",,,"1.04 fold enrichment (6-mer frequency, TF over GST control)",,,,"1.01 fold enrichment (6-mer frequency, TF over GST control)","1.02 fold enrichment (6-mer frequency, TF over GST control)",

# Reference: PMC7862700, “An all-to-all approach to the identification of sequence-specific readers for epigenetic DNA modifications on cytosine”
